This is a sample that favours compounds with a hit; in the whole collection about 11% have one here.
3T3 cytotox = NIH 3T3 cell cytotoxicity; NIH 3T3 viability, CellTiter-Glo ATP luminescence, 48-72 h; Potency, µM (top dose mostly 96.7 µM), for inactives: top-dose activity change, negative = cytotoxicity, actives largely listed as inhibitors; 94,000 tested, 4.3% active; AID 1345082; further: on the % scale 0 is the no-effect control and ±100 the full control effect; nearly all actives have a fitted effect of over 55% in size
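Cytotoxicity is measured as loss of cellular ATP: NIH 3T3 cells (400/well) are exposed to compound for 48 or 72 hr at 37 °C, then CellTiter-Glo luminescence is imaged after 10 min at room temperature.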
hNpr1 antagonist = human Npr1 receptor antagonism; HEK293 hNpr1 GloSensor cGMP, ANP-stimulated luminescence; Potency, µM (highest dose often 46.3 µM), for the others: top-dose activity change, negative = inhibition, most hits filed as inhibitors; 76,000 tested, 1.6% active; AID 1347048; calls by dose curve; further: on the % scale 0 is the no-effect control and ±100 the full control effect; nearly all actives have a fitted effect of over 60% in size
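Compound pre-incubated 30 min at room temperature on GloSensor-loaded HEK293 cells stably carrying hNpr1 and the pGS-40F cGMP biosensor. Stimulation uses hNppA at 0.1 nM final; luminescence is taken at baseline and 20 min post-agonist.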
FLuc inh-1 = Photinus pyralis luciferase inhibition; P08659; purified P. pyralis luciferase, luminescence, biochemical; Potency, µM (highest dose often 115 µM), actives largely listed as inhibitors; 76,000 tested, 2.5% active; AID 1347043; further: on the % scale 0 is the no-effect control and ±100 the full control effect; nearly all actives have a fitted effect of over 65% in size
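Cell-free enzyme assay, 10nM P. pyralis luciferase, luciferin and ATP each at 10uM. Inhibition profiled over a 6-point titration, read as luminescence.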
HEK cytotox = kills HEK 293 cells; 94,000 tested, 6.6% active; Potency, µM (doses to about 115 µM), without a hit: at the top dose activity change, negative = cytotoxicity, usual class: inhibitors; HEK 293 viability, ATP luminescence (CellTiter-Glo), 48-72 h; further: on the % scale 0 is the no-effect control and ±100 the full control effect; nearly all actives have a fitted effect of over 60% in size
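Cytotoxicity was scored by loss of ATP-coupled luminescence (CellTiter-Glo) in HEK 293 cells. Compound treatment ran 48 or 72 hr at 37 degree Celsius, 5% CO2, 95% humidity.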
FLuc SDR -ATP = stabilizes firefly luciferase without ATP; shares compounds with FLuc inh-1; Potency, µM (highest dose often 32.7 µM), for inactives: at the top dose activation (signal gain), actives largely listed as activators; AID 1963318; 1,300 tested, 7.8% active; Purified FLuc-C-HiBiT, Nano-Glo HiBiT luminescence, no ATP; further: nearly all actives have a fitted effect of over 55% in size
FLuc SDR ATP = binders stabilizing firefly luciferase, plus ATP | shares compounds with FLuc inh-1 | purified FLuc-C-HiBiT + ATP, HiBiT complementation luminescence | Potency, µM (titrated, usually from 32.7 µM), for the others: at the top dose activation (gain of signal), most hits filed as activators | 1,300 tested, 8.7% active | AID 1963319;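 further: signal reports ligand binding via conformational change of the enzyme rather than luciferase catalysis; % of control where 0% means no effect; nearly all actives have a fitted effect of over 55% in size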
FLuc inh-2 = inhibitors of firefly luciferase enzymatic activity; Potency, µM (highest dose often 32.7 µM), inactives show top-dose activity change, negative = inhibition, hits mostly inhibitors; purified FLuc-C-HiBiT enzyme, luciferin luminescence; shares compounds with FLuc inh-1; 1,300 tested, 42% active; AID 1963320; further: on the % scale 0 is the no-effect control and ±100 the full control effect; nearly all actives have a fitted effect of over 70% in size
* marks the source's active call; other numbers are inactive results; i = inactive; ? = inconclusive; . = no result given; [ ] = another dose, or the depositor's remark. Unless noted, the call rests on the fitted dose curve; in most records, active means well fitted curve in the direction sought with a large enough effect; inconclusive means small, poorly fitted or top-dose-only effect, or another doubt; inactive means no such curve, though single readings can be large; an effect the other way counts as inactive or inconclusive. Potency means the concentration at half of the fitted maximal effect.

SMILES	3T3 cytotox	hNpr1 antagonist	FLuc inh-1	HEK cytotox	FLuc SDR -ATP	FLuc SDR ATP	FLuc inh-2
Oc1cc(-c2nc3ccccc3s2)cc2c1OCCN(Cc1cn[nH]c1-c1ccc(Cl)cc1)C2	.	.	.	.	13%	8%	-1%
COCCOc1nc(N)c2[nH]c(=O)n(Cc3ccc(C(=O)O)cc3)c2n1	.	.	.	.	12%[11.8 µM]	7%[11.8 µM]	-1%[11.8 µM]
CCn1ccnc1C1CCN(c2nc3ccccc3s2)CC1	-1%	?	3.2µM*	?	22%	16%	?
c1cncc(Nc2cc3c(cn2)CN(Cc2ccn[nH]2)CCN3)c1	.	.	.	.	21%[49.3 µM]	14%[49.3 µM]	?
CC(C)N1C[C@@H]2C[C@H]1C(=O)N(CC1CC1)c1ccccc1O2	-10%[138 µM]	-6%[70.6 µM]	i	-22%[172 µM]	.	.	.
O=C(O)c1cccc(-c2noc(-c3ccccc3F)n2)c1	.	.	.	.	11µM*	0.005µM*	0.0062µM*
O=C(NCC(F)(F)F)C1CCCN1Cc1ccc(-c2cncnc2)cc1 (centres undefined)	-4%	.	.	-2%	.	.	.
Nc1c(C(=O)Nc2ccc(C(=O)O)cc2)sc2nc3c(cc12)CCCC3	.	.	.	.	11µM*	0.25µM*	0.18µM*
Cc1nnc([C@H]2CCN(CCCc3ccccc3)C2)o1	-15%[230 µM]	9%[70.6 µM]	i	-23%[230 µM]	.	.	.
Cc1cc2c(c(-c3nc4ccccc4s3)c1)OC(CNC(=O)c1occc1C)C2 (centres undefined)	.	.	.	.	15%	12%	?
CCOc1ccc2c(n1)CCN(C(=O)Cc1ccccc1C)C2	-11%	0%	i	?	.	.	.
COc1cccc(CC(=O)NCCn2ccn3nc(-c4ccc(C)cc4C)cc3c2=O)c1	?	-2%	11µM*	?	?	18%	?
CCCCCC(=O)N1CCC2(CC1)[C@H](C(=O)OCC)[C@@H](O)C(=O)N2Cc1ccccc1	?	.	.	0%	.	.	.
CC1=C[C@@H](CNC(=O)CCCC(=O)O)[C@H](C(C)C)C[C@H]1Cc1nc2c(C)cccc2[nH]1	-27%[174 µM]	4%[70.6 µM]	i	-17%[172 µM]	.	.	.
c1cc2c(cc1-c1noc(-c3nc(-c4ccc5c(c4)OCO5)no3)n1)OCO2	i	-9%	i	13%	.	.	.
CCc1noc(-c2nc(-c3ccc4c(c3)OCO4)no2)n1	-19%	-26%	10µM*	?	25%	19%	?
O=C(NCCc1cccs1)C1CCN(C(=O)c2ncn3c2COC(c2ccccc2)C3)CC1 (centres undefined)	-6%	-7%	7.1µM*	-9%	13%	?	4.4µM*
N#Cc1c(-n2ncnc2-c2ccc(Br)cc2)sc2c1CCCCC2	.	.	.	.	23%	21%	9.9µM*
O=C(Nc1ccccc1)c1nc2c(o1)CCN(Cc1ccc(F)cc1)CC2	?	18µM*	8.9µM*	?	20%[49.3 µM]	17%[49.3 µM]	?
Cc1cc(-c2nc3cc(F)ccc3s2)ccc1N	.	.	.	.	?	?	1.1µM*
CS(=O)(=O)N(Cc1ccccn1)C1CN(C(=O)CCc2c[nH]c3ccccc23)C1	-17%	.	.	3%	.	.	.
COC(=O)CNC(=O)C1CCCN(Cc2cccc(-c3cccs3)c2)C1 (centres undefined)	?	.	.	-11%	.	.	.
CC(C)NC[C@H]1Cn2c(-c3cccc(Cl)c3)cnc2CO1	-22%[138 µM]	1%[70.6 µM]	i	-14%[172 µM]	.	.	.
Cc1ccc(/C=C/C(=O)N2CCC(c3nc4ccccc4o3)CC2)cc1	.	.	.	.	12%	?	?
COc1ccccc1OCCNC(=O)c1ccc2c(c1)C(O)CCCCCN2C (centres undefined)	?	-13%	i	?	.	.	.
Cc1[nH]cnc1CN1CCNc2cc(Nc3ccccc3)ncc2C1	?	-5%[70.6 µM]	6.3µM*	?	27%[49.3 µM]	16%[49.3 µM]	?
O=C(NCc1ccc(Cl)cc1)C1CCN(C(=O)c2ncn3c2COC(c2ccccc2)C3)CC1 (centres undefined)	-7%	-23%	8.9µM*	-17%	14%	?	3.9µM*
